Screens deposited in PubChem BioAssay by National Center for Advancing Translational Sciences (NCATS).
Shiga inhibitor = A qHTS for Small Molecule Inhibitors of Shiga Toxin | Vero cells, Shiga toxin protein synthesis inhibition reporter | inhibition, % at 38.7 µM | hit rate 9.2% among 290,000 | AID 2315, 2010; in the data active means inhibition mostly above about 28%, no sharp cut-off; inactive means mostly below about 43%; further: 0% is about no effect
LASV entry inh = qHTS for Inhibitors of binding or entry into cells for Lassa Virus; Lassa virus pseudotype entry inhibition, cell reporter; Potency, µM (titrated, usually from 37.9 µM), for inactives: top-dose activity change, negative = inhibition, most hits filed as inhibitors; hit rate 1.2% among 300,000; calls by dose curve; tested in HEK293 cells; further: potency means the concentration at half of the fitted maximal effect; on the % scale 0 is the no-effect control and ±100 the full control effect; nearly all actives have a fitted effect of over 50% in size
Marburg entry inh = qHTS for inhibitors of binding or entry into cells for Marburg Virus; Marburg virus pseudotyped entry inhibition, cell reporter; Potency, µM (top dose mostly 37.8 µM), without a hit: top-dose activity change, negative = inhibition, actives largely listed as inhibitors; hit rate 1.8% among 300,000; AID 540276, 2011; calls by dose curve; tested in HEK293 cells; further: potency means the concentration at half of the fitted maximal effect; on the % scale 0 is the no-effect control and ±100 the full control effect
CHX counter = Cycloheximide Counterscreen for Small Molecule Inhibitors of Shiga Toxin; cell reporter, cycloheximide protein synthesis inhibition counterscreen; max response, %; hit rate 12% among 300,000; AID 2314, 2010; in the data active means max response mostly above about 13%, no sharp cut-off; inactive means mostly below about 14%; further: read at 38.3 µM for the half of the compounds with a filed dose; 0% is about no effect
AMA1-RON2 inh = qHTS for Inhibitors of AMA1-RON; Towards Development of Antimalarial Drug Lead: Primary Screen; AlphaScreen AMA1-biotinylated RON2 peptide binding; Potency, µM (series often up to 58.2 µM), for inactives: at the highest dose activity change, negative = inhibition, actives largely listed as inhibitors; hit rate 0.2% among 360,000; AID 720542, 2013; active means well fitted inhibition curve with a large enough effect; inconclusive means small, poorly fitted or top-dose-only effect; inactive means no such curve, though single readings can be large or run the other way;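 further: potency means the concentration at half of the fitted maximal effect; 0% = vehicle wells and -100% = peptide control; nearly all actives have a fitted effect of over 45% in size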
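AMA1 (3D7) with his tag at 25 nM final met compounds first, then biotinylated RON2 peptide at 25 nM; detection used donor plus acceptor beads, 10 µg/mL apiece, read by AlphaScreen after 30 min at room temperature.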
An asterisk follows results filed as active; ? = inconclusive; nt = no result given; [ ] = dose if it differs, or a comment. The entries come from a sample that favours hits as a whole.

SMILES	Shiga inhibitor	LASV entry inh	Marburg entry inh	CHX counter	AMA1-RON2 inh
CC1(C)CC(N2CCCC2)=CC(=[N+]2CCCCCC2)C1	-4.7	?	1.46µM*	4.2	11.8%
NC(c1ccccc1)c1csc(Nc2ccccn2)n1 (stereo not given)	nt	nt	nt	nt	-2.5%
Cc1nn(-c2ccccc2)c(C)c1/C=N/NC(=O)CSc1nnc(SCc2ccc(Cl)cc2)s1	26.2	9.2µM*	?	40.8*	8.2%
O=C(Nc1nc2ccccc2[nH]1)c1cccc(Br)c1	82.3*	11.1%[46.1 µM]	?	20.0*	71.7%
Brc1ccc(COc2cccc3cccnc23)cc1	nt	nt	nt	nt	20.1%
COc1ccc(C(=O)NC(C(=O)NCCc2ccc3c(c2)OCCO3)C(C)C)cc1 (stereo not given)	74.3*	nt	nt	21.5*	17.2%
Cc1ccc(C)c(CSc2nnc3[nH]c(=O)cc(-c4ccccc4)n23)c1	nt	19.5%[46.1 µM]	nt	nt	nt
Cc1ccc(S(=O)(=O)N2CCN(Cc3noc(CCC(=O)N4CCCCC4)n3)CC2)c(C)c1	nt	-1.8%[46.1 µM]	nt	nt	nt
CCC(=O)N1c2ccccc2CC1C(=O)NCCc1ccccc1 (stereo not given)	nt	23.0%[46.1 µM]	nt	nt	nt
O=C(Nc1cccc(O)c1)c1ccc(S(=O)(=O)N2CCCCCC2)cc1	52.0*	?	?	18.1*	-8.8%
Cc1ccc(C(=O)/C=C2\NCC(C)NC2=O)cc1 (stereo not given)	26.7	8.91µM*	5.62µM*	-2.1	3.7%
CCOc1ccc(NC(=S)NC(=O)/C=C/c2ccc(Br)cc2)c([N+](=O)[O-])c1	-3.0	20.6µM*	-24.2%	-2.0	21.3%
O=C(Nc1nc2ccccc2s1)c1cc(-c2ccccc2)nn1-c1ccccc1	23.9*	?	?	25.6*	35.6%
COC(=O)c1ccc(NC(=O)Cc2coc3cc(C)ccc23)cc1	nt	-1.9%[46.1 µM]	6.2%[46.1 µM]	nt	nt
COc1cc(/C=N/Nc2ccc(C(=O)O)cc2)ccc1O	-8.2	?	?	5.3	2.5%
COc1ccc(C(NC(=O)C(C)C)c2ccc3cccnc3c2O)cc1 (stereo not given)	-1.4	2.51µM*	?	0.7	7.6%
COc1ccc(Cl)cc1-c1nc(-c2ccc(NC(=O)c3cccs3)cc2)no1	34.3*	?	?	85.2*	10.9%
COc1ccc(Cl)cc1S(=O)(=O)NC(C)C(=O)NCc1cccnc1 (stereo not given)	-18.2	nt	5.6%[46.1 µM]	-3.7	23.0%
c1ccc2[nH]c(-c3cscn3)nc2c1	102.2*	27.3%	22.3%	52.9*	9.5%
COc1ccc(C=CC(=O)c2ccc(OC)c(OC)c2)cc1O	nt	nt	nt	nt	-8.6%
Cc1ccc(-n2ccnc(SCC(=O)NC3CCCCC3)c2=O)cc1F	nt	-1.0%	-18.0%[46.1 µM]	nt	5.6%
Cc1ccc2oc(=O)c3cc(C(=O)Nc4cc(-c5cccc(F)c5)no4)sc3c2c1	-3.9	0.1%	-5.8%	-2.4	nt
O=C(NCCC1=CCCCC1)NC12CC3CC(CC(C3)C1)C2	70.3*	?	-17.9%	43.7*	-8.8%
COc1ccc(/C=C/c2nnc(NC(=O)C(C)(C)C)s2)cc1	26.2	7.0%	9.3%[46.1 µM]	22.0*	17.1%
CC1=NN(C(=O)c2c(Br)cnn2C)C(O)(C(F)(F)F)C1 (stereo not given)	-4.4	0.5%	?	0.5	59.9%
SMILES	Shiga inhibitor	LASV entry inh	Marburg entry inh	CHX counter	AMA1-RON2 inh
Cc1ccc(NC(=O)CSc2nccn2C)cc1F	-14.3	3.5%[46.1 µM]	?	9.0	9.5%
CCc1noc(-c2ccc(N3CCCCC3)c([N+](=O)[O-])c2)n1	nt	-10.0%[46.1 µM]	-9.2%[46.1 µM]	nt	nt
CC(/C=C/c1ccccc1)=N/NC(=O)c1cnccn1	32.1*	12.6%	19.3%[46.1 µM]	26.5*	134.5%
O=C(COc1ccccc1)N1CCc2ccccc21	75.9*	?	-3.1%	31.1*	0.0%
COCCCn1c2nc3ccccc3nc2c2c(=O)n(C[C@H]3CCCO3)cnc21	nt	nt	14.7%	nt	nt
CN1CCN(c2cc(N3CCN(C(=O)c4ccco4)CC3)c3c4c(onc24)-c2ccccc2C3=O)CC1	-19.5	nt	nt	0.8	17.8µM*
O=C(NCC(c1cccs1)N1CCOCC1)c1cn(-c2ccccc2)nc1-c1ccc(Cl)cc1 (stereo not given)	nt	-24.8%	10µM*	nt	-14.3%
Cc1cccc(CCNC(=O)c2ccc3c(c2)nc2n3CCCCC2)c1	nt	17.5%[46.1 µM]	nt	nt	nt
Cc1sc2nc(CN3CCOCC3)[nH]c(=S)c2c1C	6.3	nt	nt	4.9	90.9%
O=C(CSc1cn[nH]n1)Nc1nc2ccccc2s1	53.4*	nt	-17.6%[46.1 µM]	26.9*	81.0%
COc1cc(O)c(C(CCN2CCOCC2)c2ccc3c(c2)OCO3)c(OC)c1 (stereo not given)	-3.0	nt	nt	-3.4	-19.6%
O=C(NC(=S)Nc1ccccn1)c1ccco1	57.8*	?	?	46.6*	76.5%
O=C(O)c1ccc(COc2ccc3c4c(c(=O)oc3c2)CCC4)o1	-14.7	?	?	-1.3	2.2%
CC(C)NC(=S)N/N=C/c1cccnc1	-14.4	?	?	-2.9	50.8%
CCOc1cccc(Nc2ccc([N+](=O)[O-])cn2)c1	nt	-3.3%[46.1 µM]	-11.8%[46.1 µM]	29.1*	-9.4%
CCOc1ccc(NC(=S)Nc2cc(OC)c(Cl)cc2OC)cc1	-1.0	-9.1%	8.0%	1.7	0.2%
COc1ccc(CCNC(=O)Nc2ccccc2[N+](=O)[O-])cc1	67.4*	5.1%	26.3%[46.1 µM]	36.6*	-6.3%
CN(C)c1nc(NC2CCC(NC(=O)c3ccc(F)c(F)c3)CC2)nc2ccccc12 (stereo not given)	-2.4	nt	nt	-1.0	nt
Cc1cc(C(=O)OCC(=O)Nc2ccccc2C#N)c(C)o1	nt	6.4%	8.9%	nt	-2.4%
C/C(=N\NC(=O)c1sccc1-n1cccc1)c1cccs1	53.7*	-3.7%[46.1 µM]	-2.0%[46.1 µM]	18.6	40.6%
CC(C)=CCC/C(C)=C/CO/N=C1/C[C@@H](O)[C@@H](O)[C@@H]2[C@@H]3C(=O)N(C[C@@H]4CCCO4)C(=O)[C@H]3CC[C@H]12	nt	nt	-5.0%[14.2 µM]	nt	nt
CCCCN(C(=O)CNC(=O)c1ccco1)C(C(=O)NC1CCCCC1)c1cccnc1 (stereo not given)	-16.5	1.6%[46.1 µM]	2.4%[46.1 µM]	-2.4	-10.0%
O=C(Nc1ccc(S(=O)(=O)N2CCCCC2)cc1)C1CCCN(C(=O)c2ccc(Cl)cc2)C1 (stereo not given)	6.6	0.291µM*	?	-4.4	9.6%
O=C(NC(=S)N1CCc2ccccc21)c1ccccc1Br	95.8*	0.4%	5.1%	24.7*	45.5%
CC(C)c1ccc(O)c(NC(=O)c2cncc(Br)c2)c1	36.3*	-2.1%	8.9%	18.5*	8.7%
Cc1ccc2oc(=O)c3cc(C(=O)Nc4cccc(C#N)c4)sc3c2c1	nt	-5.1%[46.1 µM]	2.2%[46.1 µM]	nt	nt
